PubChem BioAssay
Unmarked numbers belong to inactive results. For some of these results: Results with a measured potency or affinity are listed apart. The source made the active and inactive calls. Unless noted, no rule for the calls is given here.

Assays:
[1] = antimalarial activity against Dd2 strain (AID 2302;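 active = growth inhibition above 50% at the single 2 µM test dose, taken to imply half-maximal potency below 2 µM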;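 also: 0% = DMSO untreated growth and 100% = chloroquine plus artemisinin killed control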); details: P. falciparum Dd2 in RBCs, LDH growth readout, 72 h; at 2 µM; active compounds read high
[2] = human hepatoma cell viability loss – ATP luminescence, cytotoxicity control for P. falciparum antimalarial project, primary screen (AID 2303;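 active = inhibition above 50%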;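 also: 0% = DMSO wells and 100% = digitonin-killed cells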); details: HepG2 viability, 24-48 h, at 10 µM, active compounds read high
[3] = molecular target: L-lactate dehydrogenase (Plasmodium falciparum (isolate CDC / Honduras)) (UniProt Q27743); assay: PfLDH activity inhibition – cell lysate, 3D7 strain, counter-screen for P. falciparum growth inhibition project (AID 2304);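 also: 0% = vehicle and 100% = reference inhibitor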; details: P. falciparum 3D7 crude extract, LDH APAD/NBT absorbance; at 2 µM; active compounds read high
Chain of L-lactate dehydrogenase (Plasmodium falciparum (isolate CDC / Honduras)) (Q27743 whole entry, looked up): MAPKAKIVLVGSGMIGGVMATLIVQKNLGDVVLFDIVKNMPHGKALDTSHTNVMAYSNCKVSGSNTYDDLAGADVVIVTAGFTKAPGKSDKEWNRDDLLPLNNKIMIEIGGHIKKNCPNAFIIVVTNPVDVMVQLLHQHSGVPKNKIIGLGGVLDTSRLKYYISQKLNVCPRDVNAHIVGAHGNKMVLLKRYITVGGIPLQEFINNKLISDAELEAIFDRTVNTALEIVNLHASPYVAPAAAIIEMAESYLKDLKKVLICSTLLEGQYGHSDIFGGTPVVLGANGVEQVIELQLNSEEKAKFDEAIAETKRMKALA

[4] = inhibition of 3D7 malaria parasite growth – strain 3D7 (AID 2306);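 also: 0% = DMSO wells and 100% = chloroquine plus artemisinin control wells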; details: P. falciparum 3D7 erythrocytic growth, LDH absorbance, 72 h; at 2 µM; active compounds read high
[5] = molecular target: Calcium-dependent protein kinase 1 (Plasmodium falciparum (isolate 3D7)) (UniProt P62344); assay: PfCDPK1 kinase inhibitors, biochemical, TCAMS library (AID 1159585; cut-off not given, nearly all actives have IC50 up to about 0.98 µM;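 also: inhibitors leave more ATP so luminescence rises with inhibition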); details: recombinant PfCDPK1, Kinase-Glo ATP depletion luminescence
Chain of Calcium-dependent protein kinase 1 (Plasmodium falciparum (isolate 3D7)) (P62344 whole entry, looked up): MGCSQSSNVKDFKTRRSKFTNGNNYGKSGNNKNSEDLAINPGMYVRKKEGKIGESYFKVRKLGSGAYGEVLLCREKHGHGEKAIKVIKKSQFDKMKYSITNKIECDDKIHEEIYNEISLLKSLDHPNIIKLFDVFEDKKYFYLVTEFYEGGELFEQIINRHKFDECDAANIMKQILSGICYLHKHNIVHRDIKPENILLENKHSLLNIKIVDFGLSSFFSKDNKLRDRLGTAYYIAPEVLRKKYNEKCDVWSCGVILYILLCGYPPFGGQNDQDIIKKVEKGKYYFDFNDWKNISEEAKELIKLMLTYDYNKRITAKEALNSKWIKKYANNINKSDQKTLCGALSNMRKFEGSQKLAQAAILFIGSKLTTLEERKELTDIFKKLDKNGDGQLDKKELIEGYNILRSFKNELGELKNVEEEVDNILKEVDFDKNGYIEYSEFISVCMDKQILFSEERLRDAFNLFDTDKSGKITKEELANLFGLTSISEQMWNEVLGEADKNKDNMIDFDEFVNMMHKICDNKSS

[6] = molecular target: Plasmodium falciparum protein kinase 6 (PK6, PF3D7_1337100) (UniProt Q8IDW1); assay: PfPK6 kinase inhibitors, biochemical, TCAMS library (AID 1159586); details: recombinant PfPK6, Kinase-Glo ATP depletion luminescence
Chain of Plasmodium falciparum protein kinase 6 (PK6, PF3D7_1337100) (Q8IDW1 1-305): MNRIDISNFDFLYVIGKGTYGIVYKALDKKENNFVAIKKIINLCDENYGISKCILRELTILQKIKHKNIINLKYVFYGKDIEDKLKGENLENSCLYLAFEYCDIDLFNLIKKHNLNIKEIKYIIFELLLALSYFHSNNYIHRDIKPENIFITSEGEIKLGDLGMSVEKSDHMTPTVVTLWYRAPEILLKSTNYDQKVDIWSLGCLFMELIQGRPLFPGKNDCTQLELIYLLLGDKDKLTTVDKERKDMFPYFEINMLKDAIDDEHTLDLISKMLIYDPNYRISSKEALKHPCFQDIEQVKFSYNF

[7] = molecular target: Protein kinase 7 (PK7), Plasmodium falciparum 3D7 (PF3D7_0213400) (UniProt Q7YTF7); assay: inhibition of Plasmodium PK7 catalytic activity – biochemical, TCAMS antimalarial set, Kinase-Glo luminescence (AID 1159587); details: recombinant PfPK7, Kinase-Glo ATP depletion luminescence
Chain of Protein kinase 7 (PK7), Plasmodium falciparum 3D7 (PF3D7_0213400) (Q7YTF7 1-343): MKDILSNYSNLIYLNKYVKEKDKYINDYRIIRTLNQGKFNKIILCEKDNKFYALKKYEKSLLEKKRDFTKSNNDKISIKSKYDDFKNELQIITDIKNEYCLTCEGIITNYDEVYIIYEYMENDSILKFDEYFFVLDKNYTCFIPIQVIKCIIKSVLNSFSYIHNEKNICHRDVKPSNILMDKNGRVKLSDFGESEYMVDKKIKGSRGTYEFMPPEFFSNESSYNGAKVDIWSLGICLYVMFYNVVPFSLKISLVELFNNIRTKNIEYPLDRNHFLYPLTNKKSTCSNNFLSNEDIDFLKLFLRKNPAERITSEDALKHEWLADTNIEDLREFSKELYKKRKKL

[8] = molecular target: Calcium-dependent protein kinase 4 (Plasmodium falciparum (isolate 3D7)) (UniProt Q8IBS5); assay: PfCDPK4 kinase inhibitors, biochemical, TCAMS library (AID 1159588; cut-off not given, nearly all actives have IC50 up to about 0.91 µM); details: recombinant PfCDPK4, Kinase-Glo ATP depletion luminescence
Chain of Calcium-dependent protein kinase 4 (Plasmodium falciparum (isolate 3D7)) (Q8IBS5 whole entry, looked up): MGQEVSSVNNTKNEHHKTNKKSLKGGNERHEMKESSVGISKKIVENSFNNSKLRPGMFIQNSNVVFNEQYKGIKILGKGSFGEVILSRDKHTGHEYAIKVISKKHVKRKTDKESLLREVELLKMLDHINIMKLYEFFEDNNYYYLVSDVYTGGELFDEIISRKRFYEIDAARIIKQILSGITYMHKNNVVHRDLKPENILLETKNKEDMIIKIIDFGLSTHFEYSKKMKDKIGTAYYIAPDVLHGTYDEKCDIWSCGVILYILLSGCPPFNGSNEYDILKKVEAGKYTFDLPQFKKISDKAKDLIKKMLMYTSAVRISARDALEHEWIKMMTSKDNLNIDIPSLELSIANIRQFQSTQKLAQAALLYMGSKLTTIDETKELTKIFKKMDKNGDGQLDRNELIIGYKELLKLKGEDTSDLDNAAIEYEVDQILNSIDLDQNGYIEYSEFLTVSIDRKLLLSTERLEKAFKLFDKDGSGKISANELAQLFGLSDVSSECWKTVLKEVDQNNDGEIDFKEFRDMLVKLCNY

SMILES | growth inhibition [1] | inhibition [2] | inhibition [3] | growth inhibition [4] | outcome [5] | outcome [6] | outcome [7] | outcome [8]
CCN1CCC(N(Cc2ccc(-c3ccc(C(F)(F)F)cc3)cc2)C(=O)Cn2c(CCc3cccc(F)c3F)nc(=O)c3ccccc32)CC1 | 95% (active) | 99% (active) | 3% | 95% (active) | inactive | inactive | inactive | inactive
COc1ccc(CNC2CCN(C)CC2)cc1-c1ccc(S(=O)(=O)NC2CCC2)c(F)c1 | 97% (active) | 96% (active) | 7% | 101% (active) | inactive | inactive | inactive | inactive
COc1ccc2nc(C)cc(Nc3ccc(Oc4ccc(Cl)c5ccccc45)c(Cl)c3)c2c1 | 100% (active) | 83% (active) | -2% | 100% (active) | inactive | inactive | inactive | inactive
COc1cc(NC(=O)/C=C/c2cc(F)cc(F)c2F)cc(OCCN2CCN(CCN3CCOCC3)CC2)c1 | 94% (active) | 21% | 0% | 102% (active) | inactive | inactive | inactive | inactive
O=C1CCCN1CCCNCc1cccc(-c2ccc(-c3nc4ccccc4[nH]3)s2)c1 | 0% | -6% | -3% | 97% (active) | inactive | inactive | inactive | inactive
CNCCNCc1ccc(-c2ccc(-c3nc4c(C)cccc4[nH]3)s2)cc1 | 26% | 16% | 5% | 97% (active) | inactive | inactive | inactive | inactive
Cc1cc(NC(=O)NCCN2CCC(NS(=O)(=O)c3cccc(Br)c3)C2)c2ccccc2n1 (stereo not drawn) | 58% (active) | 0% | -2% | 99% (active) | inactive | inactive | inactive | inactive
CC(=O)Nc1ccc(C(=O)Nc2ccc(-c3cccc(-c4nc5ccccc5[nH]4)c3)cc2)cn1 | 84% (active) | 34% | 2% | 99% (active) | inactive | inactive | inactive | inactive
CN1CCC(NCc2ccc(-c3cnc(NCc4ccccc4)nc3)cc2)CC1 | 64% (active) | 23% | 4% | 91% (active) | inactive | inactive | inactive | inactive
CN1CCCC1CCNCc1cccc(-c2cnc(N(C)C3CCCCC3)nc2)c1 (stereo not drawn) | 95% (active) | 98% (active) | 2% | 99% (active) | inactive | inactive | inactive | inactive
N#Cc1ccc(-c2ccc(C(=O)NCCCCN3CCC(c4ccc5c(c4OCc4ccncc4)CCCC5)CC3)cc2)cc1 | 57% (active) | 41% | 1% | 81% (active) | inactive | inactive | inactive | inactive
CC1CC1C(=O)NC1CCN(CC2(c3ccccc3)CCCCC2)CC1 (stereo not drawn) | 95% (active) | -1% | 0% | 97% (active) | inactive | inactive | inactive | inactive
COc1ccc(OC)c2c1CCN(C)C2Cc1cccc2ccccc12 (stereo not drawn) | 79% (active) | 13% | 7% | 91% (active) | inactive | inactive | inactive | inactive
COc1ccc2ncc(F)c([C@H](O)CN3CCC(NCc4ccc5c(c4)NC(=O)CS5)CC3)c2c1 | 98% (active) | 7% | -13% | 102% (active) | inactive | inactive | inactive | inactive
COc1cccc2c(NCCNc3ccnc4c(OC)cccc34)ccnc12 | 86% (active) | 11% | 0% | 93% (active) | inactive | inactive | inactive | inactive
O=C(Nc1ccccc1)c1ccc(N2CCC(COc3cccc(C(F)(F)F)c3)CC2)nc1 | 83% (active) | 11% | -3% | 96% (active) | inactive | inactive | inactive | inactive
NC(=O)c1cccc(C(=O)Nc2cccc(-c3cccc(-c4nc5ccc(C(F)(F)F)cc5[nH]4)c3)c2)c1 | 85% (active) | 71% (active) | -5% | 100% (active) | inactive | inactive | inactive | inactive
CC1(C)N=C(N)N=C(N)N1OCCc1ccc2ccccc2c1 | 95% (active) | 65% (active) | 3% | 96% (active) | inactive | inactive | inactive | inactive
COc1ccc(C(=O)N2CCC(C(=O)NC(C)c3ccc(-n4ccnc4)cc3)CC2)c2ccccc12 (stereo not drawn) | 79% (active) | 12% | -4% | 83% (active) | inactive | inactive | inactive | inactive
COc1cc(C2Nc3ccc4ccccc4c3C3=C2C(=O)CC(C)(C)C3)ccc1Oc1ccc([N+](=O)[O-])cc1C#N (stereo not drawn) | 94% (active) | 8% | -1% | 99% (active) | inactive | inactive | inactive | inactive
O=C(Nc1ccc(-c2nc3ccccc3[nH]2)cc1)C1CCCN(C2CCC2)C1 (stereo not drawn) | 5% | -1% | 4% | 90% (active) | inactive | inactive | inactive | inactive

SMILES | growth inhibition [1] | inhibition [2] | inhibition [3] | growth inhibition [4] | outcome [5] | outcome [6] | outcome [7] | outcome [8]
COc1ccc(-c2csc3ncnc(Cl)c23)cc1OC | 84% (active) | -25% | 4% | 93% (active) | inactive | inactive | inactive | inactive
Oc1ccc(CCNc2nc(N/N=C/c3ccc(Cl)cc3)nc(N3CCNCC3)n2)cc1 | 68% (active) | 14% | 5% | 100% (active) | inactive | inactive | inactive | inactive
CNC(=O)c1ccccc1Nc1nc(Nc2cccnc2)ncc1C | 90% (active) | 17% | 1% | 93% (active) | inactive | inactive | inactive | inactive
COc1ccc2c(c1)CC(CNC[C@H](O)c1cccc(Cl)c1)CC2 (stereo partly drawn) | 73% (active) | 1% | 7% | 94% (active) | inactive | inactive | inactive | inactive
CCCC(C)NC(=O)[C@H]1CNCCN1C(=O)CCCc1ccccc1 (stereo partly drawn) | 98% (active) | 47% | 4% | 96% (active) | inactive | inactive | inactive | inactive
Oc1cccc(Nc2nc(NCc3ccco3)c3ccccc3n2)c1 | 74% (active) | 9% | 0% | 103% (active) | inactive | inactive | inactive | inactive
CCCCCCNC(=O)C1Cc2c([nH]c3ccc(F)cc23)C2(CCN(Cc3ccccc3)CC2)N1 (stereo not drawn) | 39% | 11% | -1% | 97% (active) | inactive | inactive | inactive | inactive
CCOc1c(Br)cc(Cl)cc1CNCCCNc1nc2ccccc2[nH]1 | 3% | 27% | -2% | 98% (active) | inactive | inactive | inactive | inactive
COc1ccc2nccc([C@@H](O)CN3CCC(NCc4ccc5cccc(O)c5n4)CC3)c2n1 | 13% | 8% | 2% | 94% (active) | inactive | inactive | inactive | inactive
CCc1cn2c3c(cc(C(=O)N[C@@H](Cc4ccccc4)[C@H](O)CNC(C)C)cc13)N(C)S(=O)(=O)C2 | 98% (active) | 16% | 8% | 98% (active) | inactive | inactive | inactive | inactive
COc1ccccc1N(C)CCNc1cc(C)nc(Nc2ccc(C)cc2)n1 | 25% | 9% | 0% | 93% (active) | inactive | inactive | inactive | inactive
CC(C)C[C@H](NC(=O)OC(C)(C)C)C(=O)Nc1ccc(Cc2ccc(NC(=O)[C@H](CC(C)C)NC(=O)OC(C)(C)C)cc2)cc1 | 88% (active) | -5% | 0% | 94% (active) | inactive | inactive | inactive | inactive
Cn1nc(-c2ccc(S(=O)(=O)N3CCC(CCN4CCC(c5c[nH]c6ccccc56)CC4)CC3)s2)cc1C(F)(F)F | 22% | 40% | 4% | 94% (active) | inactive | inactive | inactive | inactive
O=C(Nc1ccc(N2CCCN(Cc3cccc(F)c3)CC2)cc1)c1ccc(F)cc1 | 95% (active) | 0% | 3% | 96% (active) | inactive | inactive | inactive | inactive
O=C(/C=C/c1ccc(Cl)cc1)NCCCCCN1CCCC(C(=O)Nc2ccc(F)c(Cl)c2)C1 (stereo not drawn) | 6% | 27% | 7% | 94% (active) | inactive | inactive | inactive | inactive
O=C(NCc1cccc(F)c1)Nc1ccc(-c2cccc(-c3nc4ccc(F)cc4[nH]3)c2)cc1 | 2% | 31% | 7% | 88% (active) | inactive | inactive | inactive | inactive
Nc1nc(Nc2cccc(O)c2)nc2ccccc12 | 79% (active) | 25% | 4% | 96% (active) | inactive | inactive | inactive | inactive
CN(C(=O)/C=C/c1cc(C(F)(F)F)ccc1F)C1CCN(CCCCCNC(=O)/C=C/c2ccc(Cl)c(Cl)c2)C1 (stereo not drawn) | 1% | 16% | -3% | 93% (active) | inactive | inactive | inactive | inactive
CCC1CN2CCc3c([nH]c4ccc(OC)cc34)[C@@H]2C[C@@H]1CC1NCCc2cc(OC)c(OC)cc21 (stereo partly drawn) | 21% | 17% | -2% | 100% (active) | inactive | inactive | inactive | inactive
COc1cc(CNC[C@@H](O)[C@H](Cc2ccccc2)NC(=O)c2cc(C3CCCC3)cc(N3CCCC3=O)c2)cc(OC)c1 | 76% (active) | 16% | 6% | 97% (active) | inactive | inactive | inactive | inactive
